Reference: PubChem BioAssay (NCI)
The panel holds about 83,000 compounds, 20% with a hit somewhere; the sample as a whole holds those more often.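 96-well plates, one dose, 48 hours. Percent growth reported; active if below 10.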 Active and inactive are the calls of the source.

These compounds were tested on HL-60(TB) leukemia (assay: NCI-60 one-dose screen, 48 h (100 = growth as untreated, 0 = no growth, -100 = all killed)). Conditions: 10 µM unless noted.
In the case of `CN[C@]12CC3(C=CC(=O)C=C3)O[C@@]1(Cc1ccc(OC)cc1)N(C)C(=O)N2`, the growth is reported as -3.53% (active). In the case of `COc1cc2c(cc1-c1c(C)noc1C)ncc1nc(C3CCOCC3)n([C@H](C)COC(F)F)c12`, the growth is reported as 27.5% (inactive). In the case of `O=C1CCC(N2C(=O)c3cccc(NCCOCCOCCNC(=O)c4cc5c(o4)C(=O)c4ccccc4C5=O)c3C2=O)C(=O)N1` (stereo not drawn), the growth is reported as -9.95% (active). In the case of `C=C1C(=O)O[C@H]2[C@H]1CC/C(COC(=O)C(=O)c1cn(C)c3ccc(Cl)cc13)=C\CC[C@@]1(C)O[C@@H]21`, the growth is reported as -35.1% (active). With `COc1ccc2nc(-c3ccc(Cl)cc3)cc(-c3nnc(SCC(=O)Nc4ccc(/C(C)=N\O)cc4)o3)c2c1` the growth was 61.9% (inactive). In the case of `CC(=O)Oc1ccc(C23c4ccccc4C2(OC(C)=O)c2cc(OC(C)=O)ccc23)cc1` (stereo not drawn), the growth is reported as 11.7% (inactive). In the case of `Clc1ccc2c(c1)N(c1ncnc3ccc(-c4cnc5[nH]ncc5c4)cc13)CC2`, the growth is reported as 34.5% (inactive). With `O=C(CSC1CCc2ccccc21)N/N=C/c1ccccc1O` (stereo not drawn) the growth was -12% (active). `Oc1ccc(CCn2c(O)c(/C=C3\CN=c4ccccc4=N3)sc2=S)cc1` was tested, and the growth was 19.5% (inactive). For `CCC(CC)COC(=O)c1ccc(O)c(O)c1`, the growth was 8.36% (active). `Nc1nc2ccc(-c3nc4ccc5[nH]ncc5c4c4c3CCCC4)cc2s1` was tested, and the growth was 94.7% (inactive). In the case of `O=C1Nc2ccccc2/C1=C\c1nc(-c2ccccc2F)n2ccccc12`, the growth is reported as 73.4% (inactive). In the case of `c1coc(-c2c3ccc(=[N+]4CCCCC4)cc-3oc3cc(N4CCCCC4)ccc23)c1`, the growth is reported as -57.5% (active).
